From PubChem BioAssay AID2661 (Broad Institute, 2010)
The campaign covered roughly 320,000 compounds. About 240 (0.075%) were called active.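 Rule for the calls: active = inhibition at or above 25%, using the most active replicate where run in duplicate; inactive = inhibition below 25%.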 The list comes from a sample in which actives are over-represented; it also holds similar structures and randomly drawn compounds.

biological target: Serine/threonine-protein kinase 33 (Homo sapiens) (UniProt Q9BYT3); assay: STK33 phosphorylation of MBP blockers – biochemical, ADP-Glo luminescence, homogeneous, cell-free, primary screen (AID 2661); settings: purified STK33, MBP phosphorylation, at 10 µM, hits give high values
Sequence (Q9BYT3 whole entry, looked up): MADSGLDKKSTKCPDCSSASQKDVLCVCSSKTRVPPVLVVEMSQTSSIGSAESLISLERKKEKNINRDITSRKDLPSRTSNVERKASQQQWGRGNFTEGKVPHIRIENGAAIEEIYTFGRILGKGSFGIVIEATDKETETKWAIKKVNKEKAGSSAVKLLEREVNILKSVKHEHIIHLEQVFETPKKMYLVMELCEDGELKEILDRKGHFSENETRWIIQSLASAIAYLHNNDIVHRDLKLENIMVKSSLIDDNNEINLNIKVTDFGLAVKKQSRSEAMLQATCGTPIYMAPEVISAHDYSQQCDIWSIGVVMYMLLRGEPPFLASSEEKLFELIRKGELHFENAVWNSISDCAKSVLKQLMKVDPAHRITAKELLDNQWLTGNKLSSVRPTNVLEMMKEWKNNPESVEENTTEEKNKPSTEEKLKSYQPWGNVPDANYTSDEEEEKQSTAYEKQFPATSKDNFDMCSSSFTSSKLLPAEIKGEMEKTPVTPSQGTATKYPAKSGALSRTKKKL

Row | Structure (SMILES) | inhibition
1 | COc1ccc(C(=O)COC(=O)c2c(C)noc2C)cc1Cl | 0.472% (inactive)
2 | COc1ccc(-c2sc3ccccc3c2-c2ccc(OCCN3CCOCC3)cc2)cc1 | -0.928% (inactive)
3 | Cc1cc(NC(=O)CSc2ncc(C(F)(F)F)cc2Cl)no1 | -0.4% (inactive)
4 | C=CC[C@@H](CC(=O)N[C@H](CO)Cc1ccccc1)C(=O)N[C@@H](COC(=O)[C@@H](CC=C)Cc1ccc(F)cc1)Cc1c[nH]c2ccccc12 | -0.564% (inactive)
5 | CCOc1cc(/C=C2\SC(N3CCCCC3)=NC2=O)ccc1O | 8.65% (inactive)
6 | O=C1COc2ccc(C(=O)COC(=O)c3ccccc3Cl)cc2N1 | -0.902% (inactive)
7 | COc1ccc(S(=O)(=O)N2CCOCC2)cc1NC(=O)CSc1nnc(NC2CC2)s1 | -0.646% (inactive)
8 | O=C(COC(=O)c1cc(S(=O)(=O)N2CCOCC2)ccc1F)NC1CC1 | -1.08% (inactive)
9 | CCN(C[C@H]1N[C@@](Cc2ccccc2)(C(=O)OC)[C@H]2C(=O)N(Cc3ccccc3)C(=O)[C@@H]12)C(=O)c1ccc(C)cc1 | -0.0719% (inactive)
10 | C[C@H](CO)N1C[C@H](C)[C@@H](CN(C)C(=O)NC2CCCCC2)Oc2ccc(NC(=O)c3ccncc3)cc2C1=O | 0.225% (inactive)
11 | C=CCC[C@@H](Cc1ccc(F)cc1)C(=O)OC[C@H](Cc1c[nH]c2ccccc12)NC(=O)[C@@H](CC=C)CC(=O)N(CCO)Cc1ccccc1 | -0.461% (inactive)
12 | Fc1ccc2cnc(-c3ccccc3)cc2c1 | -0.562% (inactive)
13 | O=C(N[C@@H]1C/C=C\C[C@@H](CC(=O)N(CCO)Cc2ccccc2)C(=O)N[C@H](Cc2ccccc2)COC1=O)OCC1c2ccccc2-c2ccccc21 | -2.32% (inactive)
14 | COc1cc(N=Cc2c(O)[nH]c3ccccc23)cc(OC)c1OC | 58.4% (active)
15 | COc1cc(S(=O)(=O)N2CCN(C(=O)C3CC3)CC2)ccc1NC(C)=O | 0.285% (inactive)
16 | COC(=O)c1ccc(CNC(=O)c2ccc(S(=O)(=O)N3CCCCCC3)cc2)cc1 | -0.472% (inactive)
17 | COc1ccc(C(=O)NC2CC2)cc1OC1CCN(Cc2cnn(C)c2)CC1 | 0.281% (inactive)
18 | COc1ccc(-n2cnc3cc(C(=O)NC4CCCC4)ccc32)cc1 | -0.505% (inactive)
19 | CN(CC(=O)NCCc1ccc(S(N)(=O)=O)cc1)CC(=O)Nc1ccc(F)c(F)c1F | -2.4% (inactive)
20 | CC(=NNC(=O)c1ccc2nc[nH]c2c1)c1ccc(Br)cc1 | -0.319% (inactive)
21 | CC(C)CC1NC(=O)c2cc(Cl)ccc2-n2c1nc1ccccc1c2=O (stereo not drawn) | -0.406% (inactive)
22 | O=C(CN1C(=O)NC2(CCCCCC2)C1=O)Nc1ccc([N+](=O)[O-])cc1 | -2.25% (inactive)
23 | O=C(Cn1cc(C(F)(F)F)ccc1=O)Nc1ccc2c(c1)OCCO2 | -0.216% (inactive)
